This passage reports inhibition results from ChEMBL document CHEMBL1961873, “Compounds: GSK PKIS; Assays: Nanosyn kinase panel” (2012).

Assay [1] has as its target T1, Ephrin type-B receptor 2 (Homo sapiens) (UniProt P29323).
T1 sequence (whole entry): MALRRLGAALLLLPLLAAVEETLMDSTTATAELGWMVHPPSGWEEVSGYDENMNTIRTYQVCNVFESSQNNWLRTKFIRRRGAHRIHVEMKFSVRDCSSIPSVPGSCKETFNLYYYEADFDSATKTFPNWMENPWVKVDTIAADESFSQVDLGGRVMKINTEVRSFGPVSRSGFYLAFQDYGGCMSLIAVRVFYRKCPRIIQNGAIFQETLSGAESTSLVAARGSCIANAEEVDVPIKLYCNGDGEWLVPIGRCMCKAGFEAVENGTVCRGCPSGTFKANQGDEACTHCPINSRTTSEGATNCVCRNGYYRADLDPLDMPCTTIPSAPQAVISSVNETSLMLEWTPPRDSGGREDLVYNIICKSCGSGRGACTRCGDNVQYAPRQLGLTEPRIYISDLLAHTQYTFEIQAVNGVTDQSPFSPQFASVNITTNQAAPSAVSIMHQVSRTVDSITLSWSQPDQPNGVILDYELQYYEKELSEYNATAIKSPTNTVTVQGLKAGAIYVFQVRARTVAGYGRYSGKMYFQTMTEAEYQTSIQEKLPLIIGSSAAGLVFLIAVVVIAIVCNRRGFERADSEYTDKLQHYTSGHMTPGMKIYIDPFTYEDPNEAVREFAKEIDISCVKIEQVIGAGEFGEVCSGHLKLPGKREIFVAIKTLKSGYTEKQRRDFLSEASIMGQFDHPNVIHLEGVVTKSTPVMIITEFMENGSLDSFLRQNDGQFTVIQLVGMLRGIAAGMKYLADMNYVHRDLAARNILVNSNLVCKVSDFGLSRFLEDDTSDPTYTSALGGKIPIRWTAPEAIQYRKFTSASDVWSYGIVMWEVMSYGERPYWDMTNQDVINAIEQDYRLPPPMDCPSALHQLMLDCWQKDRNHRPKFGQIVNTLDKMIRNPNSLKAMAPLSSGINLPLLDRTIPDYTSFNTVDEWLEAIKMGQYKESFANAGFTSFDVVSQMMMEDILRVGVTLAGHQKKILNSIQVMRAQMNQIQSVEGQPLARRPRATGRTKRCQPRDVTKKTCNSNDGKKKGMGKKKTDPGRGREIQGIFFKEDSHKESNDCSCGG
The following applies: at 1 µM.

The target of assay [2] is T2, Ephrin type-B receptor 3 (Homo sapiens) (UniProt P54753).
T2 sequence (whole entry): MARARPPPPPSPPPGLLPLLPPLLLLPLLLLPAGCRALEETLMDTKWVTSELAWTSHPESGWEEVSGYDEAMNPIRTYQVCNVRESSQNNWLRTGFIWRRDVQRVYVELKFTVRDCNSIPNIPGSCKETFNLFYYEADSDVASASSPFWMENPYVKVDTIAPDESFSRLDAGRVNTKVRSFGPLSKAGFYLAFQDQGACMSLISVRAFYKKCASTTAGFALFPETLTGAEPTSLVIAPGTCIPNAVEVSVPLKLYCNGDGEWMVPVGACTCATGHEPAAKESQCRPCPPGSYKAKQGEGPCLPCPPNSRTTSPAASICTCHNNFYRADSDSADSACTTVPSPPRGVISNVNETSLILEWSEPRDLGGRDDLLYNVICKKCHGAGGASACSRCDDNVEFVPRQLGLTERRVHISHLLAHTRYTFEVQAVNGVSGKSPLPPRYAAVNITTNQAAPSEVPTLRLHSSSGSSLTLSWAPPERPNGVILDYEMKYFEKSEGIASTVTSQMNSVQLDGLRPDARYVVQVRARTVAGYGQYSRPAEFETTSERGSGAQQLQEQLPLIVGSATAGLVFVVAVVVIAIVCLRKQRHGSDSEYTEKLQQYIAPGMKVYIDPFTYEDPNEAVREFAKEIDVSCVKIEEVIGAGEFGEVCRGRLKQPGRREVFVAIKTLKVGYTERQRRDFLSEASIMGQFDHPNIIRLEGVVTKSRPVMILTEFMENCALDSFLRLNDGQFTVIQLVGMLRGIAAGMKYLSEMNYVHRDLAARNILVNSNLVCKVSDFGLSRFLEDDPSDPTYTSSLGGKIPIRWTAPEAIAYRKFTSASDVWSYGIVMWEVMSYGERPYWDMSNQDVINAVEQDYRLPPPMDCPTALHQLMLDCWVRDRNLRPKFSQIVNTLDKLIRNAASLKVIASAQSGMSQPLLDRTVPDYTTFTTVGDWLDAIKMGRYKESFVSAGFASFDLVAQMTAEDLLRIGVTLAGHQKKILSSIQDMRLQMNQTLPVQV
The following applies: at 0.1 µM.

The target in assay [3] is T2, Ephrin type-B receptor 3 (Homo sapiens). The following applies: at 1 µM.
Assay [4] has as its target T3, Ephrin type-B receptor 4 (Homo sapiens) (UniProt P54760).
T3 sequence (whole entry): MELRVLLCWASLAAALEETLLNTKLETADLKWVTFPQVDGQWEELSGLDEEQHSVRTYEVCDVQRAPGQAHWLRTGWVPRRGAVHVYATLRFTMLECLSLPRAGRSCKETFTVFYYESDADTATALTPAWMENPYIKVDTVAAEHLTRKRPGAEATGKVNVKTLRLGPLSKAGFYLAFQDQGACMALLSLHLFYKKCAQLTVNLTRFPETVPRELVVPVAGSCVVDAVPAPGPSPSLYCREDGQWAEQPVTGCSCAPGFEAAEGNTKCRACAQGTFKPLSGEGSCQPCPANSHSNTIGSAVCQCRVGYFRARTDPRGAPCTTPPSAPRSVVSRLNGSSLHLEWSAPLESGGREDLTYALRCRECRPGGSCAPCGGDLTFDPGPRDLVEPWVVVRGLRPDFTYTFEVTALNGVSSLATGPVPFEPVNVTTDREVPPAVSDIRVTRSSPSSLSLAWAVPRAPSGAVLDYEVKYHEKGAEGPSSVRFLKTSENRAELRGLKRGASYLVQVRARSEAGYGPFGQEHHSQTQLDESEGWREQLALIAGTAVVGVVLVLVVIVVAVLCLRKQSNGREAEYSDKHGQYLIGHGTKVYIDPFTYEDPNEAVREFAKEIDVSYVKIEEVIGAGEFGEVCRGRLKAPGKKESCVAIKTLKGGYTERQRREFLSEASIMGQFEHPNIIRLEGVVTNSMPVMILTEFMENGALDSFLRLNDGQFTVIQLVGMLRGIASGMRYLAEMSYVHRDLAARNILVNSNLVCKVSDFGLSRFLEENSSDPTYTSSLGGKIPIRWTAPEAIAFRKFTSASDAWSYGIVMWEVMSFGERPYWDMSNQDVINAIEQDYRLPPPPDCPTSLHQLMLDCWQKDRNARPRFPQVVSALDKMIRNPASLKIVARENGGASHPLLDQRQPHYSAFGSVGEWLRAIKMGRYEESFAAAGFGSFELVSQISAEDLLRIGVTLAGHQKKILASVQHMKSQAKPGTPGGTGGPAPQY
The following applies: at 0.1 µM.

The target in assay [5] is T3, Ephrin type-B receptor 4 (Homo sapiens). The following applies: at 1 µM.
Assay [6] addresses Receptor tyrosine-protein kinase erbB-2 (Homo sapiens) (UniProt P04626). The following applies: at 0.1 µM.
Assay [7] has the same target. The following applies: at 1 µM.
The target in assay [8] is Receptor tyrosine-protein kinase erbB-4 (Homo sapiens) (UniProt Q15303). The following applies: at 0.1 µM.
Assay [9] shares this target. The following applies: at 1 µM.
Assay [10] concerns the target Tyrosine-protein kinase Fer (Homo sapiens) (UniProt P16591). The following applies: at 0.1 µM.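 Also: reported figures are averaged percent inhibition of FER.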

Values joined by “and” are separate entries in the source; they are usually repeats but may differ in a detail not shown here. Equal values may be shown once.

Sequence of Receptor tyrosine-protein kinase erbB-4 (Homo sapiens) (Q15303 whole entry): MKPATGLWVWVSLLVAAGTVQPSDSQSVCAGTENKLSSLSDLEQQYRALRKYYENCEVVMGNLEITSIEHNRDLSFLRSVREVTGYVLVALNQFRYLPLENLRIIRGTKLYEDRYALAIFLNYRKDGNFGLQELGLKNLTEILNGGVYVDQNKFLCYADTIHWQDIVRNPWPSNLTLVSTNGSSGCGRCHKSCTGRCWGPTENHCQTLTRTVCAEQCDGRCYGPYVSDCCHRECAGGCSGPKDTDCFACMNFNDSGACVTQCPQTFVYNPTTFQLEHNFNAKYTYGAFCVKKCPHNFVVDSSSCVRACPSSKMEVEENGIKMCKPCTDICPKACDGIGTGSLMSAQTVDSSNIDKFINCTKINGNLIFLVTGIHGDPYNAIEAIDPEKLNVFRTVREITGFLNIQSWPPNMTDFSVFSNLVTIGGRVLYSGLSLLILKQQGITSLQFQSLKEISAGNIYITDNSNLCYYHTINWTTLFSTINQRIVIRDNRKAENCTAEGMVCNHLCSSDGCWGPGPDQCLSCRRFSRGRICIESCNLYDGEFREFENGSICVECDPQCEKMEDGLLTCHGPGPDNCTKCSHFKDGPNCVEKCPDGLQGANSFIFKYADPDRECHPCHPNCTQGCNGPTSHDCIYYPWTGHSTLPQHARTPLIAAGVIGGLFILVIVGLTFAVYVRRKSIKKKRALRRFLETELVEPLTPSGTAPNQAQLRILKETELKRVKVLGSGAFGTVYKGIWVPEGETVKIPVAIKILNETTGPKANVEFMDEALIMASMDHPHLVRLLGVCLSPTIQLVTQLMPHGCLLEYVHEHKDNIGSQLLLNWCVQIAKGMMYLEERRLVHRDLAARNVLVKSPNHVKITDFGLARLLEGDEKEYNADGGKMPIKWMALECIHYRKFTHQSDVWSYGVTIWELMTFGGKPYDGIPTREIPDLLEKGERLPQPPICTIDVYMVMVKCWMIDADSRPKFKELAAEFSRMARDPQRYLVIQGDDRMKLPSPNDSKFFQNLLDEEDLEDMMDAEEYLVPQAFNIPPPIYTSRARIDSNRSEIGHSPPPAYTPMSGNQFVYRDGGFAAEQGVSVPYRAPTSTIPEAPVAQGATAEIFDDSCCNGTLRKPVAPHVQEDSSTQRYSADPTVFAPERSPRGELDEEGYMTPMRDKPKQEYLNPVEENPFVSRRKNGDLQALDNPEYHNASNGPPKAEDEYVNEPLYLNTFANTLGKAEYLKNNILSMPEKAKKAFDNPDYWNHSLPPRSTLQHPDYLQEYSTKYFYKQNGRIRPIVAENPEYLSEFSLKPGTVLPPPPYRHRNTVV
Sequence of Tyrosine-protein kinase Fer (Homo sapiens) (P16591 whole entry, looked up): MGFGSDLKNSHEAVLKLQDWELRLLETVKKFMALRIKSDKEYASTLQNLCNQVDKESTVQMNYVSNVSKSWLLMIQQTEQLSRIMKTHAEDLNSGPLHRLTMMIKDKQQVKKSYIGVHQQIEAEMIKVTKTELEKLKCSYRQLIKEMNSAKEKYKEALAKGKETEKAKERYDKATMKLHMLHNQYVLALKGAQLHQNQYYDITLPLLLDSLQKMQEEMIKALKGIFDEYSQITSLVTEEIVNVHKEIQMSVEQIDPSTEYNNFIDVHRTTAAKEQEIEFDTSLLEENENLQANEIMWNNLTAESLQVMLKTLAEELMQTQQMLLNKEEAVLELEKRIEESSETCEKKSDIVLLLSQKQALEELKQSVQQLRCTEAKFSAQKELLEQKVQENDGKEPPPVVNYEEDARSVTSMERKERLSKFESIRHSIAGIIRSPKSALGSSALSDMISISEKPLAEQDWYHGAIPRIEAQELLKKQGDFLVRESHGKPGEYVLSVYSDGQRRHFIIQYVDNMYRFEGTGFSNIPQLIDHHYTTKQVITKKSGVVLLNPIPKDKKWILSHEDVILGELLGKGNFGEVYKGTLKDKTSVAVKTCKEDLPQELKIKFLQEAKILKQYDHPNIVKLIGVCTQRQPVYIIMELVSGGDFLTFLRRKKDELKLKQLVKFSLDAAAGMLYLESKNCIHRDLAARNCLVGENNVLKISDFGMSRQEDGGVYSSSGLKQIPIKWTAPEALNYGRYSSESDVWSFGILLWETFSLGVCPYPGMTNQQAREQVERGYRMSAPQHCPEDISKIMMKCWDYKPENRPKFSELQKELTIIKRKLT
Sequence of Receptor tyrosine-protein kinase erbB-2 (Homo sapiens) (P04626 whole entry): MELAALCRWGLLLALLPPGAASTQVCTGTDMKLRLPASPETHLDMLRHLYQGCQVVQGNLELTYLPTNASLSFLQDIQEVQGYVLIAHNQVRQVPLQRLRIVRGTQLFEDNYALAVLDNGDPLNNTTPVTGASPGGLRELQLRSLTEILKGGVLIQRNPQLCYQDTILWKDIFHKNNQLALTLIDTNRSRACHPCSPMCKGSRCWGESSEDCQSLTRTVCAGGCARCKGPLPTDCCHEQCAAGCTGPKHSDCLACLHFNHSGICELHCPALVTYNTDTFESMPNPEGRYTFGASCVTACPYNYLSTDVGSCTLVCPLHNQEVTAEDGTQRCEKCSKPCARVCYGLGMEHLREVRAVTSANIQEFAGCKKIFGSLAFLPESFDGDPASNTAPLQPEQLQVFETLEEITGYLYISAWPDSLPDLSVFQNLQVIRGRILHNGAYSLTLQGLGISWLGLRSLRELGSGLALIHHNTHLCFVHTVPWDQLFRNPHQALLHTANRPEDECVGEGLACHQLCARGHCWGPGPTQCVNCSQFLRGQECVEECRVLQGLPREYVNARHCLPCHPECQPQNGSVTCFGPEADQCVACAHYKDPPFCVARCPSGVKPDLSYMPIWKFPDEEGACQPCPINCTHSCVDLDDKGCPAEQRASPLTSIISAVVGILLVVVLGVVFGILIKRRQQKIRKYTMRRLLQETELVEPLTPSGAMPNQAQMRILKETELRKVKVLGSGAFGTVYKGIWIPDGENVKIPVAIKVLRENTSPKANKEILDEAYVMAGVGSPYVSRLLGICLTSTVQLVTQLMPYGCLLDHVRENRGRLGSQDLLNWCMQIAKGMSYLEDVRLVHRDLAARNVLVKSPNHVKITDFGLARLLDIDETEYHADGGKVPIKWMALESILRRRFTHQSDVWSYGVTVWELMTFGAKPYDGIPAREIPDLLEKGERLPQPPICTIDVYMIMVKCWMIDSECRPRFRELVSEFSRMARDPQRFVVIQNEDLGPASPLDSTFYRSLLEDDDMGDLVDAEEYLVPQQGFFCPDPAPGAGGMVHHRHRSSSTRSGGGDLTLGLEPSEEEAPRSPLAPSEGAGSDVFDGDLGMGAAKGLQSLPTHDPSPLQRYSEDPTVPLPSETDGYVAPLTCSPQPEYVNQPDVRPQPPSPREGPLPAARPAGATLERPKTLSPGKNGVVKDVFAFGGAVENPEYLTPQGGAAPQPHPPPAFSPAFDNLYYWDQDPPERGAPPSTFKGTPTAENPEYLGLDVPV

One may read the inhibition as the relative decrease from the control value, in per cent. As for `CCn1c(-c2nonc2N)nc2cncc(C(=O)NCCNC)c21`, the inhibition in assay [1] is 7.7%; in [2] it was 3.02%; in assay [3], 3.19%; in assay [4], -0.07%; in assay [5], 0.78%; in [6] it was 5.03%. Besides, the inhibition in assay [7] stood at 3.74%; in assay [8], 10.7%; in assay [9], 12.2%; in [10], 4.13%.

Take `COc1cc2c(cc1Nc1nc(Nc3cccc(F)c3C(N)=O)c3cc[nH]c3n1)N(C(=O)CN1CCN(C(C)C)CC1)CC2`: the inhibition in [1] is 3.39%; in assay [2], 1.98%; in [3], 0.18%; in assay [4] it was 1.3%; in [5], 2.98%; in [6] it was 2.36%. Further, the inhibition in [7] worked out at 3.48%; in assay [8], 16.9%; in [9], 59.7%; in assay [10] it was 8%.

As for `Cc1c2ccc(N(C)c3ccnc(Nc4cccc(S(N)(=O)=O)c4)n3)cc2nn1C`, the inhibition was 23.3% in [1]; 3.38% in assay [2]; 0.55% in [3]; 0.19% in assay [4]; 10.3% in assay [5]; 1.55% in assay [6]. Moreover, the inhibition in assay [7] is -3.44%; in assay [8], 5.59%; in [9], 12.1%; in [10] it was 25.1%.

Take `O=C(O[C@H]1CN[C@H](C#Cc2cc3ncnc(Nc4ccc5c(ccn5Cc5cc(F)ccc5F)c4)c3s2)C1)N1CCOCC1`: the inhibition in assay [1] was determined as 4.17%; in assay [2], 6.61%; in [3], 5.15%; in assay [4], 2.46%; in [5], 3.04%; in [6], 9.01%. Moreover, the inhibition in assay [7] worked out at 40.9%; in [8], 86.9%; in [9], 86.3%; in assay [10], 1.31%.

Regarding `N#Cc1ccc2c(-c3ccnc(NC4CC4)n3)c(-c3ccc(F)cc3)nn2c1`, the inhibition was 24.5% in assay [1]; 5.62% in assay [2]; 4.39% in assay [3]; -0.62% in assay [4]; 2.45% in assay [5]; 1.97% in assay [6]. Also, the inhibition in assay [7] is 5%; in [8] it was 5.5%; in assay [9] it was 13.4%; in assay [10], -2.41%.

As for `COc1ccc2ncn(-c3cc(O[C@H](C)c4ccccc4C(F)(F)F)c(C(N)=O)s3)c2c1`, the inhibition in [1] is 1.95%; in assay [2], 1.32%; in assay [3], 0.52%; in assay [4], -1.21%; in assay [5] it was 1.77%; in [6], -0.36%. Also, the inhibition in [7] was -1.72%; in [8] it was 1.06%; in [9], 3.12%; in assay [10], 1.06%.

For the compound `NS(=O)(=O)c1cccc(N/C=C2\C(=O)Nc3ccccc32)c1`, the inhibition came to 10.8% in assay [1]; 5.46% in [2]; 2.58% in assay [3]; 4.23% in [4]; 3.73% in assay [5]; 1.3% in assay [6]. For the same compound, the inhibition in assay [7] is -0.02%; in assay [8], 13.3%; in assay [9], 14.6%; in [10], 3.91%.

Take `CCS(=O)(=O)c1ccc(OC)c(Nc2ncc(-c3cccc(C(C)=O)c3)o2)c1`: the inhibition in assay [1] is 21.8%; in assay [2] it was 3.26%; in [3], 5.98%; in [4], 1.8%; in assay [5], 6.82%; in assay [6] it was 2.14%. The inhibition in assay [7] came out at 6.11%; in [8], 7.58%; in assay [9] it was 11.1%; in [10] it was 1.02%.

Take `COc1cccc(-n2ncc3c(N/N=C/c4ccc(C(=O)NCCN(C)C)cc4)ncnc32)c1`: the inhibition was 46.4% in assay [1]; 5.98% in assay [2]; 7.32% in assay [3]; 6.37% in [4]; 30.5% in [5]; 0.77% in assay [6]. Also, the inhibition in assay [7] stood at 10.5%; in assay [8] it was 23.2%; in assay [9], 49.9%; in [10], 3.03%.

`Nc1nccc(-c2c(-c3ccc(F)cc3)ncn2C2CCNCC2)n1`: the inhibition in assay [1] is 3.74% and 17%; in assay [2], -8.29% and 1.29%; in [3], -2.02% and 2.97%; in assay [4], -1.79% and 2.99%; in [5], 1.69% and 3.45%; in assay [6], -4.63% and -1.31%. Further, the inhibition was -2.23% and 2.46% in assay [7]; 3.28% in [8]; -6.69% and 9.1% in assay [9]; -1.84% and 2.2% in [10].

In the case of `CN(C)CCNC(=O)Nc1ccc(N(C)c2ccnc(Nc3ccc(CS(C)(=O)=O)cc3)n2)cc1`, the inhibition in [1] was found to be 15.1%; in [2], 5.05%; in assay [3] it was 1.99%; in assay [4] it was 2.45%; in [5], 3.65%; in [6], 0.75%. The inhibition was -0.72% in [7], 8.93% in assay [8], 9.37% in assay [9] and 4.17% in assay [10].
